Source: the supplement of paper PMC5662767
Structures can show the parent of a compound that is named as a salt.

Tested on: Drosophila S2 cl14 SmoIP sensor cells
Assay: normalized SmoIP GFP fluorescence (untreated unstimulated = 0%, untreated Hh-stimulated = 100%); higher = more Smo activation sensor fluorescence
Settings: compound concentration: 2 uM, 24 h
[1] = stimulation: Hh conditioned medium (+Hh)
[2] = stimulation: mock conditioned medium (-Hh)
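Note: flow cytometry read-out as median GFP intensity of gated cells, compounds added 30 min before Hh-conditioned or mock medium, mock-treated cells serving as unstimulated baseline.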

SMILES	normalized SmoIP GFP fluorescence [1] [%]	normalized SmoIP GFP fluorescence [2] [%]
CC(=O)Oc1ccccc1C(=O)O [aspirin-acetylsalicylic-acid]	101	-6.51
CC(C)N(C[C@H]1O[C@@H](n2cnc3c(N)ncnc32)[C@H](O)[C@@H]1O)[C@H]1C[C@@H](CCc2nc3cc(C(C)(C)C)ccc3[nH]2)C1	124	-2.59
O=C(Nc1ccc(-c2ccnc(Nc3ccc(N4CCOCC4)cc3)n2)cc1)C1CCCN1 (configuration not stated)	121	2.12
NC(=O)N1c2ccccc2CC(=O)c2ccccc21 [Oxcarbazepine]	103	2.97
CC(C)NCC(O)COc1ccc(COCCOC(C)C)cc1 (configuration not stated) [Bisoprolol-Fumarate]	103	8.79
OC(CN1CCN(c2cccc(Cl)c2)CC1)C(c1ccccc1)c1ccccc1 (configuration not stated)	109	-4.89
CC(=O)c1cc([N+](=O)[O-])c(Sc2cccc(Cl)c2Cl)s1	108	-4.24
O=C(CCCCCCNC(=O)c1cnc(N(c2ccccc2)c2ccccc2)nc1)NO [rocilinostat-acy-1215]	114	6.2
Nc1nnc(-c2cccc(Cl)c2Cl)c(N)n1 [lamotrigine]	101	-3.5
COc1cc(CCc2cc(NC(=O)c3ccc(N4CC(C)NC(C)C4)cc3)n[nH]2)cc(OC)c1 (configuration not stated)	114	2.97
Cc1cc(C2CCCCC2)n(O)c(=O)c1 [ciclopirox-ethanolamine]	101	-0.264
CC/C(=C(\c1ccccc1)c1ccc(OCCN(C)C)cc1)c1ccccc1 [Tamoxifen-Citrate(Nolvadex)]	112	-6.61
O=C1NC(=O)C(=Cc2ccc(-c3ccc(F)cc3)o2)S1 (stereo in doubt)	102	-2.48
C=CC(=O)Nc1ccc2ncnc(Nc3ccc(OCc4cccc(F)c4)c(Cl)c3)c2c1	99.1	-15.8
C=CCc1ccc(O)c(-c2ccc(O)c(CC=C)c2)c1 [Honokiol]	104	-9.22
CC(=O)N[C@@H](CS)C(=O)O [Acetylcysteine]	111	1.57
Cc1cncc(CN2CCC(=C3c4ccc(Cl)cc4CCc4cccnc43)CC2)c1 [rupatadine-fumarate]	112	3.77
CC(=O)NS(=O)(=O)c1ccc(N)cc1 [sulfacetamide-sodium]	103	-5.72
CCOC(=O)[C@H](CCc1ccccc1)N[C@H]1CS[C@H](c2cccs2)CN(CC(=O)O)C1=O [temocapril-hcl]	111	0.785
CCOc1cc([C@@H](CS(C)(=O)=O)N2C(=O)c3cccc(NC(C)=O)c3C2=O)ccc1OC	142	-14.5
O=C(NS(=O)(=O)c1ccc(Br)s1)c1ccc(Cl)cc1Cl [tasisulam]	104	-4.01
Nc1ccc2ncnc(NCCc3ccc(Oc4ccccc4)cc3)c2c1	45.5	39.1
CCCNS(=O)(=O)Nc1ncnc(OCCOc2ncc(Br)cn2)c1-c1ccc(Br)cc1 [macitentan]	126	15.2
Cn1c(=O)c(F)c(Nc2ccc(I)cc2F)c2c(=O)n(C[C@@H](O)CO)cnc21	262	47.8
O=C(NCCN1CCOCC1)c1ccc(Cl)cc1 [moclobemide]	108	-3.05
CN1CCN(CCCN2c3ccccc3Sc3ccc(C(F)(F)F)cc32)CC1 [trifluoperazine-dihydrochloride]	108	4
